Sampled rows, rich in hits. Any-hit rate of the full collection: about 21%.
Pf growth 96h: P. falciparum growth inhibition at 96 hour, primary screen for plastid delayed-death inhibitors; P. falciparum luciferase reporter growth, 96 h; Potency, µM (series often up to 28.7 µM), usual class: inhibitors; 6.9% of 320,000 active; AID 504834
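P. falciparum expressing integrated firefly luciferase, in erythrocytes at 2% hematocrit, 0.05% parasitemia, incubated with compounds 96 h at 37 C, 5% CO2. Growth inhibition read as loss of luminescence; two-generation exposure targets delayed-death apicoplast inhibitors.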
Pf growth 48h: P. falciparum growth inhibition at 48 hours (one generation). P. falciparum luciferase growth in erythrocytes, 48 h. Potency, µM (doses to about 28.7 µM), hits mostly inhibitors. 5.9% of 310,000 active. AID 504832
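A one-generation exposure of luciferase-tagged malaria parasites in RPMI 1640/Albumax erythrocyte culture, 37 C and 5% CO2. Inhibition is inferred from decreased luminescence after adding detection reagent.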
CHX counter: affects cycloheximide protein synthesis inhibition readout, counter-screen | cell reporter, cycloheximide protein synthesis inhibition counterscreen | max response, % | 12% of 300,000 active; in the data active means max response mostly above about 13%, no sharp cut-off; inactive means mostly below about 14%; further: read at 38.3 µM for the half of the compounds with a filed dose
NS1 function inh: blocks influenza NS1 protein function. 0.4% of 270,000 active. AID 2326. Potency, µM (highest dose often 46.1 µM); calls by dose curve; further: actives are rising curves; nearly all actives have a fitted effect of over 50% in size
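In this qHTS, NS1 from influenza A is expressed in budding yeast, where it slows growth. Cells are switched from glucose to 2% galactose medium (pH 6.0, -URA), treated with compound, and growth recovery is read at OD600.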
Shiga toxin inh: inhibitors of Shiga toxin in Vero cells. Vero cells, Shiga toxin protein synthesis inhibition reporter. inhibition, % at 38.7 µM. 9.2% of 290,000 active; in the data active means inhibition mostly above about 28%, no sharp cut-off; inactive means mostly below about 43%
Giardia FBPA inh: Giardia lamblia aldolase inhibition | A8B2U2 | purified Giardia FBPA | Potency, µM (doses to about 59.6 µM), hits mostly inhibitors | 0.71% of 290,000 active; further: nearly all actives have a fitted effect of over 55% in size
Target sequence (A8B2U2 whole entry, looked up): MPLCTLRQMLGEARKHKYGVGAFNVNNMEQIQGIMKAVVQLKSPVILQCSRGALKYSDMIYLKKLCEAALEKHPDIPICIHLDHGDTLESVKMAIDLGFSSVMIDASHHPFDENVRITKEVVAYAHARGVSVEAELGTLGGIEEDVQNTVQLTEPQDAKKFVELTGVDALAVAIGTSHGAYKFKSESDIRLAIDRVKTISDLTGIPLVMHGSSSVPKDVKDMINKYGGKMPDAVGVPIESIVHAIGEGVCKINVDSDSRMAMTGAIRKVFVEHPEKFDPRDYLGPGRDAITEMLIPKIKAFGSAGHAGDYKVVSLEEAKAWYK
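Giardia FBPA (40 nM reagent) was preincubated 10 min at RT with compound (up to 57.5 uM final), then substrate plus GAPDH/TPI/NAD/arsenate coupling system with diaphorase/resazurin was added; resorufin fluorescence (525/598 nm) was read after 20 min.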
Numbers stand for hits; – = inactive; ? = inconclusive; · = no result given; ! = not active in a repeat; [ ] = another dose, or the depositor's remark. Unless noted, the call rests on the fitted dose curve; in most records, active means well fitted curve in the direction sought with a large enough effect; inconclusive means small, poorly fitted or top-dose-only effect, or another doubt; inactive means no such curve, though single readings can be large; an effect the other way counts as inactive or inconclusive.

SMILES	Pf growth 96h	Pf growth 48h	CHX counter	NS1 function inh	Shiga toxin inh	Giardia FBPA inh
COc1ccc(C(CC(=O)c2ccc(C)cc2)C(C#N)C#N)cc1OC (centres undefined)	–	13.1µM	28.9	–	65.5	–
Cc1cc2c(nc1C)CCCCN2C[C@H](O)CN1CCCc2nc(-c3ccc(Br)cc3)ccc21	·	·	·	·	·	–[12.9 µM]
O=C(CCCn1c(SCC(=O)NCCc2ccccc2)nc2ccccc2c1=O)NCC1CCCO1 (centres undefined)	–	?	–	·	–	–
O=[N+]([O-])c1cccc(N/N=C/c2cccc(O)c2O)c1	–[5.75 µM]	?	40	·	85	?
CC(=O)c1cccc(OCc2cc(C(=O)N3C[C@@H](C)O[C@@H](C)C3)no2)c1	?	–	41	–	75	–
CC(=Nc1ccc(C)cc1)c1sc2ccccc2c1O	–	–	35	–	92	–
COc1ccc(Nc2nc(N)nc(CSC(=S)N3CCCCC3)n2)cc1	–	–	48	·	36	–
COc1ccc(C(=O)Nc2cccc(-c3csc(C)n3)c2)cc1S(=O)(=O)N1CCCC1	13µM	12µM	·	·	·	·
CC(OC(=O)c1ccc(Cl)c([N+](=O)[O-])c1)C(=O)N1CCN(Cc2ccccc2)CC1 (centres undefined)	?	11.7µM	·	·	·	·
CCOC(=O)C1=C(c2ccccc2)Nc2ncnn2C1c1cc(OC)cc(OC)c1OC (centres undefined)	?	?	–	–	–	–
Cc1cnc(CNC(=O)CC2C(=O)NCCN2Cc2ccccc2F)cn1 (centres undefined)	–	?	–	–	–	·
COc1ccc(C(=O)Nc2cc3c(oc2=O)CCCC3=O)cc1	–	–	25.4	–	–	–
COC(=O)CCS(=O)(=O)c1nc(-c2ccccc2)cc(C(F)(F)F)n1	·	–	–	–	–	–
O=C(O)c1cc(-c2ccc(Br)s2)nc2ccccc12	?	–	17	–	34	–
COc1ccc(OCCSCc2nnc(NC(=O)Nc3ccc(Cl)cc3)s2)cc1	–	?	–	–	–	–
CC(=O)c1ccc(OC(C)c2nc3ccccc3s2)cc1 (centres undefined)	–	–	30	–	75	–
CNC1C(O)[C@@H]2OC(O[C@@H]3C(O)C(O)C(N)C[C@H]3N)C(N)C[C@H]2O[C@H]1O[C@@H]1OC(CO)C(N)C(O)C1O (some centres undefined)	·	·	·	·	·	–
O=C(Cc1cccs1)N/N=C/c1ccccc1	–	–	–	–	–	–
Cc1ccc(-n2c(C)nc3oc4ccccc4c(=O)c3c2=O)cc1	–	–	47.3	–	120.6	–
CC(/C=C\c1ccccc1)=C/C(=O)O	–	–	–	–	–	–
O=C(CSc1nnc(-c2ccccc2)o1)c1nnc(-c2ccccc2)o1	?	·	–	–	–	–
CCCOc1ccc(C(=O)CCC(=O)OCC(=O)Nc2cc(C)on2)cc1	·	–	–	–	–	–
CC(=O)N1CCN(c2ccc(NC(=O)c3ccc(C(C)(C)C)cc3)cc2)CC1	–	10µM	32	–	45	–
COc1cccc(NC(=O)CN(C)C(=O)c2ccc(N3CCOCC3)c([N+](=O)[O-])c2)c1	–	–	·	·	·	·
O=C(Nc1cccc([N+](=O)[O-])c1)c1ccc(CSc2ccccc2)cc1	–	–	–	–	–	–
SMILES	Pf growth 96h	Pf growth 48h	CHX counter	NS1 function inh	Shiga toxin inh	Giardia FBPA inh
Cc1nc(N2CCN(c3ccccn3)CC2)c2c(C)c(C(=O)Nc3ccc(Br)cc3C)sc2n1	–	2.9µM	–	–	–	–
COc1ccc(N(CC(=O)NC2CCCCC2)C(=O)CCCC(=O)Nc2ccccn2)cc1	–	?	–	–	–	–
CCN(CC)S(=O)(=O)c1ccc(C(=O)NCC(c2cccs2)N2CCOCC2)cc1 (centres undefined)	?	–	–	–	–	–
Cc1ccc(NC(=O)C[n+]2cc(-c3ccccc3)n3c2CCC3)cc1	2.1µM	10µM	–	–	–	–
CCc1nc(C)c(C(=O)N2CCCC(C(=O)Nc3cccc(-c4cccc(C)c4)c3)C2)o1 (centres undefined)	–	–	54.3	–	86.6	·
CCN1CCN(C(=O)c2cc(COc3ccc(C(C)=O)cc3OC)on2)CC1	–	–	43	–	75	–
COc1cc(/C=N/n2c(C)nc3ccccc3c2=O)ccc1O	–	–	–	–	–	–
Cc1cccc(-c2cccc(NC(=O)C3CCCN(C(=O)c4cccnc4)C3)c2)c1 (centres undefined)	?	–	–	–	–	·
CC1CCCCC1NC(=O)COC(=O)c1cccn1C (centres undefined)	–	–	·	·	·	·
Cc1cccc2c1OCC/C2=N\NC(=O)COc1ccccc1	–	–	59.8	–	133.1	–
O=C(N/N=C/C=N/NC(=O)c1ccco1)c1ccco1	–	–	–	–	–	·
CC(C)CCN1CCN=C1Nc1ccccc1	–	–	–	–	–	–
CCn1cc(C(=O)N[C@@H](CCSC)C(=O)NCCO)c(=O)c2cc3c(cc21)OCO3	6.6µM	8.3µM	–	–	–	–
COc1ccc(-c2noc(-c3cc(Cl)ccc3Cl)n2)cc1OC	·	–	–	–	–	–
COC(=O)c1ccc(C(=O)OC)c(NC(=S)N2CCC(C)CC2)c1	7.38µM	–	–	–	–	–
Cc1nc(Oc2ccccc2)c2ccsc2n1	–	–	–	·	–	–
Cc1ccc(NC(=O)Nc2ccccc2)cc1[N+](=O)[O-]	?	–	52	–	146	–
O=C(Nc1ccc(C(=O)O)cc1)/C(=C\c1ccc2c(c1)OCO2)NC(=O)c1ccc(Br)cc1	–	–	38.7	–	–	–
CCC(c1nnnn1C1CCCCC1)N(Cc1ccco1)Cc1cc2ccc(OC)cc2[nH]c1=O (centres undefined)	–	7.38µM	–	–	–	–
Cc1ccc(NC(=O)CN(C)C(=O)c2cc(-c3ccccc3)nn2-c2ccccc2)cc1	–	–	·	·	·	·

From PubChem BioAssay
